Where a chain is given by its changes, count along the chain named.

Assay in all cases: PBM; 200 nM protein, PBS
Common to all, as to conditions: dsDNA, one strand shown

For assay [1], the target named is HOXB9 (Homo sapiens, UniProt P17482 171-250, T197M).
Assay [2] addresses HOXC9 (Homo sapiens, UniProt P31274 178-260, K195R).
The target in the next assay is T1, VENTX (Homo sapiens, UniProt O95231 78-163).
T1 sequence: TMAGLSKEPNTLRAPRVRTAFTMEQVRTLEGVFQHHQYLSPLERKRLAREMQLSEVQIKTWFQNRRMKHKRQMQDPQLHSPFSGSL

The target of assay [3] is HOXA7 (Homo sapiens, UniProt P31268 116-202).
The target of assay [4] is HOXC10 (Homo sapiens, UniProt Q9NYD6 254-340).
Assay [5] deals with T2, PAX4 (Homo sapiens, UniProt O43316 9-242).
T2 sequence: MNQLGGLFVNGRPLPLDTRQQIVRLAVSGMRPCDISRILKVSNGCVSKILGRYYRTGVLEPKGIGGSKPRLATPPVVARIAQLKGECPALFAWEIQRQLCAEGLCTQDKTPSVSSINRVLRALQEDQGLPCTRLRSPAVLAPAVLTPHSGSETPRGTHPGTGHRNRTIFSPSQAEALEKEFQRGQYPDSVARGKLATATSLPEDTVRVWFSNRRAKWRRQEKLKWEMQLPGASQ

The target of assay [6] is HOXB6 (Homo sapiens, UniProt P17509 132-218, K202E).
The target in assay [7] is HOXB9 (Homo sapiens, UniProt P17482 171-250).
The target of assay [8] is HOXC9 (Homo sapiens, UniProt P31274 178-260).
The target of assay [9] is HOXC9 (Homo sapiens, UniProt P31274 178-260, R193K).
The target of assay [10] is HOXA2 (Homo sapiens, UniProt O43364 129-215, R185K).
Assay [11] deals with HOXC10 (Homo sapiens, UniProt Q9NYD6 254-340, K271E).
In another assay the target is VAX1 (Homo sapiens, UniProt Q5SQQ9 86-172).
In assay [12] the target is HOXB9 (Homo sapiens, UniProt P17482 171-250, R186Q).
For assay [13], the target named is HOXC9 (Homo sapiens, UniProt P31274 178-260, R222W).
For assay [14], the target named is T3, PAX4 (Homo sapiens, UniProt O43316 9-242, R227W).
T3 sequence: T2 sequence with R219W

Assay [15] has as its target HOXA2 (Homo sapiens, UniProt O43364 129-215, Y150S).
Assay [16] concerns the target HOXA7 (Homo sapiens, UniProt P31268 116-202, W177C).
The target in assay [17] is HOXA2 (Homo sapiens, UniProt O43364 129-215).
Assay [18] addresses HOXB6 (Homo sapiens, UniProt P17509 132-218).

Sequence of HOXB6 (Homo sapiens, UniProt P17509 132-218, K202E) (P17509 132-218 K202E): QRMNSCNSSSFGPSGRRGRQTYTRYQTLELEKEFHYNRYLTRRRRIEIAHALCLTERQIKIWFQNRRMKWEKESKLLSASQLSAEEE
Sequence of HOXA7 (Homo sapiens, UniProt P31268 116-202) (P31268 116-202): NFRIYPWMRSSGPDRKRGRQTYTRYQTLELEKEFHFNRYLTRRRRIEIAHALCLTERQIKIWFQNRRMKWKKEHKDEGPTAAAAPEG
Sequence of HOXC9 (Homo sapiens, UniProt P31274 178-260) (P31274 178-260): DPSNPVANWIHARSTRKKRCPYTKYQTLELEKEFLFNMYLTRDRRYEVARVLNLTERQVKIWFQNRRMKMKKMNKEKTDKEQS
Sequence of HOXA2 (Homo sapiens, UniProt O43364 129-215, Y150S) (O43364 129-215 Y150S): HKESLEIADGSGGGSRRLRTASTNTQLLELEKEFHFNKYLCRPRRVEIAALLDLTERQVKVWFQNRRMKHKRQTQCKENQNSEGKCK
Sequence of HOXB6 (Homo sapiens, UniProt P17509 132-218) (P17509 132-218): as the sequence (P17509 132-218 K202E) above, with E71K counted along it
Sequence of HOXA2 (Homo sapiens, UniProt O43364 129-215, R185K) (O43364 129-215 R185K): as the sequence (O43364 129-215 Y150S) above, with S22Y, R57K counted along it
Sequence of HOXC9 (Homo sapiens, UniProt P31274 178-260, K195R) (P31274 178-260 K195R): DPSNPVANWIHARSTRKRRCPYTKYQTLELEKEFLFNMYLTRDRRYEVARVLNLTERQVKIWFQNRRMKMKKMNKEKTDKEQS
Sequence of HOXC9 (Homo sapiens, UniProt P31274 178-260, R193K) (P31274 178-260 R193K): as the sequence (P31274 178-260) above, with R16K counted along it
Sequence of HOXC9 (Homo sapiens, UniProt P31274 178-260, R222W) (P31274 178-260 R222W): as the sequence (P31274 178-260) above, with R45W counted along it
Sequence of HOXB9 (Homo sapiens, UniProt P17482 171-250, T197M) (P17482 171-250 T197M): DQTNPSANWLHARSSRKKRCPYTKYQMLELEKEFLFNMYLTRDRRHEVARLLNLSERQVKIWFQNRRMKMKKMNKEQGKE
Sequence of HOXB9 (Homo sapiens, UniProt P17482 171-250, R186Q) (P17482 171-250 R186Q): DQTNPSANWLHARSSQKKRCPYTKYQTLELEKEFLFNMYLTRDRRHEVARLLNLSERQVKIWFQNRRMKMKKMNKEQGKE
Sequence of HOXC10 (Homo sapiens, UniProt Q9NYD6 254-340, K271E) (Q9NYD6 254-340 K271E): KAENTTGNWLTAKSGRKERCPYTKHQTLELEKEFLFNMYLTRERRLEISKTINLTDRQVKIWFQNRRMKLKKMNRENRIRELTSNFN
Sequence of HOXB9 (Homo sapiens, UniProt P17482 171-250) (P17482 171-250): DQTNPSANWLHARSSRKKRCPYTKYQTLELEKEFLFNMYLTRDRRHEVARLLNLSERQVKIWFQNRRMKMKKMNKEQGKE
Sequence of HOXA2 (Homo sapiens, UniProt O43364 129-215) (O43364 129-215): as the sequence (O43364 129-215 Y150S) above, with S22Y counted along it
Sequence of HOXA7 (Homo sapiens, UniProt P31268 116-202, W177C) (P31268 116-202 W177C): as the sequence (P31268 116-202) above, with W62C counted along it
Sequence of HOXC10 (Homo sapiens, UniProt Q9NYD6 254-340) (Q9NYD6 254-340): as the sequence (Q9NYD6 254-340 K271E) above, with E18K counted along it
Sequence of VAX1 (Q5SQQ9 86-172): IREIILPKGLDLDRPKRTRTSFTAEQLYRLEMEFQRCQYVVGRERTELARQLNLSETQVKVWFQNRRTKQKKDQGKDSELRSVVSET

As to GATAATTA, the binding signal was 10.5 upbm affinity estimate (log intensity, higher = more binding, comparable within an allelic series) in the assay with HOXB9 [1]; 12.9 upbm affinity estimate (log intensity, higher = more binding, comparable within an allelic series) in the assay with HOXC9 [2]; 12.8 upbm affinity estimate (log intensity, higher = more binding, comparable within an allelic series) with VENTX; 12.2 upbm affinity estimate (log intensity, higher = more binding, comparable within an allelic series) with HOXA7 [3]; 12.2 upbm affinity estimate (log intensity, higher = more binding, comparable within an allelic series) in the assay with HOXC10 [4]; 12.6 upbm affinity estimate (log intensity, higher = more binding, comparable within an allelic series) with PAX4 [5]. Further, the binding signal with HOXB6 [6] is 10.2 upbm affinity estimate (log intensity, higher = more binding, comparable within an allelic series); with HOXB9 [7], 11.9 upbm affinity estimate (log intensity, higher = more binding, comparable within an allelic series); in the assay with HOXC9 [8], 12.8 upbm affinity estimate (log intensity, higher = more binding, comparable within an allelic series); with HOXC9 [9], 12.8 upbm affinity estimate (log intensity, higher = more binding, comparable within an allelic series); with HOXA2 [10] it was 13.8 upbm affinity estimate (log intensity, higher = more binding, comparable within an allelic series); with HOXC10 [11], 12.2 upbm affinity estimate (log intensity, higher = more binding, comparable within an allelic series). In addition, the binding signal was 13.7 upbm affinity estimate (log intensity, higher = more binding, comparable within an allelic series) with VAX1; 11.8 upbm affinity estimate (log intensity, higher = more binding, comparable within an allelic series) with HOXB9 [12]; 11.1 upbm affinity estimate (log intensity, higher = more binding, comparable within an allelic series) with HOXC9 [13]; 11.2 upbm affinity estimate (log intensity, higher = more binding, comparable within an allelic series) with PAX4 [14]; 10.9 upbm affinity estimate (log intensity, higher = more binding, comparable within an allelic series) in the assay with HOXA2 [15]; 9.01 upbm affinity estimate (log intensity, higher = more binding, comparable within an allelic series) in the assay with HOXA7 [16]. Moreover, the binding signal with HOXA2 [17] was 13.2 upbm affinity estimate (log intensity, higher = more binding, comparable within an allelic series); in the assay with HOXB6 [18], 12.5 upbm affinity estimate (log intensity, higher = more binding, comparable within an allelic series).
AATTAATT: the binding signal is 10.3 upbm affinity estimate (log intensity, higher = more binding, comparable within an allelic series) with HOXB9 [1]; 12.9 upbm affinity estimate (log intensity, higher = more binding, comparable within an allelic series) with HOXC9 [2]; 12.5 upbm affinity estimate (log intensity, higher = more binding, comparable within an allelic series) in the assay with VENTX; 11.9 upbm affinity estimate (log intensity, higher = more binding, comparable within an allelic series) in the assay with HOXA7 [3]; 12.2 upbm affinity estimate (log intensity, higher = more binding, comparable within an allelic series) in the assay with HOXC10 [4]; 12.7 upbm affinity estimate (log intensity, higher = more binding, comparable within an allelic series) in the assay with PAX4 [5]. The binding signal with HOXB6 [6] is 10.2 upbm affinity estimate (log intensity, higher = more binding, comparable within an allelic series); with HOXB9 [7] it was 12.2 upbm affinity estimate (log intensity, higher = more binding, comparable within an allelic series); with HOXC9 [8], 12.8 upbm affinity estimate (log intensity, higher = more binding, comparable within an allelic series); in the assay with HOXC9 [9], 12.8 upbm affinity estimate (log intensity, higher = more binding, comparable within an allelic series); with HOXA2 [10], 13.5 upbm affinity estimate (log intensity, higher = more binding, comparable within an allelic series); in the assay with HOXC10 [11], 12.2 upbm affinity estimate (log intensity, higher = more binding, comparable within an allelic series). Besides, the binding signal in the assay with VAX1 was 13.3 upbm affinity estimate (log intensity, higher = more binding, comparable within an allelic series); with HOXB9 [12], 11.9 upbm affinity estimate (log intensity, higher = more binding, comparable within an allelic series); with HOXC9 [13], 11.2 upbm affinity estimate (log intensity, higher = more binding, comparable within an allelic series); with PAX4 [14], 11.3 upbm affinity estimate (log intensity, higher = more binding, comparable within an allelic series); with HOXA2 [15], 11 upbm affinity estimate (log intensity, higher = more binding, comparable within an allelic series); in the assay with HOXA7 [16], 8.91 upbm affinity estimate (log intensity, higher = more binding, comparable within an allelic series). The binding signal with HOXA2 [17] was 12.8 upbm affinity estimate (log intensity, higher = more binding, comparable within an allelic series); with HOXB6 [18], 12.4 upbm affinity estimate (log intensity, higher = more binding, comparable within an allelic series).
As for TAATTAAA, the binding signal with HOXB9 [1] is 10.3 upbm affinity estimate (log intensity, higher = more binding, comparable within an allelic series); in the assay with HOXC9 [2], 13.1 upbm affinity estimate (log intensity, higher = more binding, comparable within an allelic series); with VENTX it was 12.5 upbm affinity estimate (log intensity, higher = more binding, comparable within an allelic series); in the assay with HOXA7 [3], 11.9 upbm affinity estimate (log intensity, higher = more binding, comparable within an allelic series); with HOXC10 [4], 12.7 upbm affinity estimate (log intensity, higher = more binding, comparable within an allelic series); with PAX4 [5] it was 12.5 upbm affinity estimate (log intensity, higher = more binding, comparable within an allelic series). For the same sequence, the binding signal with HOXB6 [6] was 10.1 upbm affinity estimate (log intensity, higher = more binding, comparable within an allelic series); with HOXB9 [7], 12.4 upbm affinity estimate (log intensity, higher = more binding, comparable within an allelic series); in the assay with HOXC9 [8], 13 upbm affinity estimate (log intensity, higher = more binding, comparable within an allelic series); with HOXC9 [9], 13 upbm affinity estimate (log intensity, higher = more binding, comparable within an allelic series); in the assay with HOXA2 [10], 13.5 upbm affinity estimate (log intensity, higher = more binding, comparable within an allelic series); with HOXC10 [11], 12.7 upbm affinity estimate (log intensity, higher = more binding, comparable within an allelic series). Further, the binding signal with VAX1 is 13.3 upbm affinity estimate (log intensity, higher = more binding, comparable within an allelic series); with HOXB9 [12], 12.1 upbm affinity estimate (log intensity, higher = more binding, comparable within an allelic series); in the assay with HOXC9 [13], 11.5 upbm affinity estimate (log intensity, higher = more binding, comparable within an allelic series); in the assay with PAX4 [14], 11.2 upbm affinity estimate (log intensity, higher = more binding, comparable within an allelic series); with HOXA2 [15] it was 10.9 upbm affinity estimate (log intensity, higher = more binding, comparable within an allelic series); with HOXA7 [16] it was 8.8 upbm affinity estimate (log intensity, higher = more binding, comparable within an allelic series). For the same sequence, the binding signal in the assay with HOXA2 [17] was 12.9 upbm affinity estimate (log intensity, higher = more binding, comparable within an allelic series); with HOXB6 [18] it was 12.3 upbm affinity estimate (log intensity, higher = more binding, comparable within an allelic series).
For GCAATTAA, the binding signal in the assay with HOXB9 [1] was 10.5 upbm affinity estimate (log intensity, higher = more binding, comparable within an allelic series); in the assay with HOXC9 [2], 13.1 upbm affinity estimate (log intensity, higher = more binding, comparable within an allelic series); with VENTX, 12.8 upbm affinity estimate (log intensity, higher = more binding, comparable within an allelic series); with HOXA7 [3], 12.3 upbm affinity estimate (log intensity, higher = more binding, comparable within an allelic series); with HOXC10 [4] it was 12.4 upbm affinity estimate (log intensity, higher = more binding, comparable within an allelic series); with HOXB6 [6], 10.1 upbm affinity estimate (log intensity, higher = more binding, comparable within an allelic series). Moreover, the binding signal is 12.6 upbm affinity estimate (log intensity, higher = more binding, comparable within an allelic series) in the assay with HOXB9 [7]; 13.1 upbm affinity estimate (log intensity, higher = more binding, comparable within an allelic series) with HOXC9 [8]; 13 upbm affinity estimate (log intensity, higher = more binding, comparable within an allelic series) in the assay with HOXC9 [9]; 13.4 upbm affinity estimate (log intensity, higher = more binding, comparable within an allelic series) in the assay with HOXA2 [10]; 12.6 upbm affinity estimate (log intensity, higher = more binding, comparable within an allelic series) with HOXC10 [11]; 13.2 upbm affinity estimate (log intensity, higher = more binding, comparable within an allelic series) in the assay with VAX1. Moreover, the binding signal was 12.4 upbm affinity estimate (log intensity, higher = more binding, comparable within an allelic series) in the assay with HOXB9 [12]; 11.1 upbm affinity estimate (log intensity, higher = more binding, comparable within an allelic series) in the assay with HOXC9 [13]; 10.8 upbm affinity estimate (log intensity, higher = more binding, comparable within an allelic series) in the assay with HOXA2 [15]; 8.72 upbm affinity estimate (log intensity, higher = more binding, comparable within an allelic series) with HOXA7 [16]; 12.6 upbm affinity estimate (log intensity, higher = more binding, comparable within an allelic series) with HOXA2 [17]; 12.7 upbm affinity estimate (log intensity, higher = more binding, comparable within an allelic series) with HOXB6 [18].

For the origin of these results see article PMC11006913.
